Experimental data taken from PubChem BioAssay (NCATS).
Records with an inconclusive call do not appear. Where a call stands in place of a potency, no number is given. The source made the active and inactive calls. Unless noted, calls come from the whole dose curve; as a rule, active = well fitted curve in the direction sought with a large enough effect; inconclusive = small, poorly fitted or top-dose-only effect, or another doubt; inactive = no such curve, though single readings can be large; an effect the other way counts as inactive or inconclusive.

Tests used:
[1] = target: Aldehyde dehydrogenase, mitochondrial (Homo sapiens) (UniProt P05091); assay: qHTS for Inhibitors of the Aldehyde Dehydrogenase Family (ALDH2) Validation screens (AID 2061302; active = well fitted inhibition curve with a large enough effect; title and protocol of this record describe different tests)
[2] = target: Retinaldehyde dehydrogenase 3 (Homo sapiens) (UniProt P47895); assay: qHTS for Inhibitors of the Aldehyde Dehydrogenase Family (ALDH1A3) Validation screen (AID 2061312); note: nearly all actives have a fitted effect of over 45% in size
[3] = BET inhibitor-based combinations targeting novel dependencies in MECOM-rearranged (r) AML: SET-2 cell line (AID 2202231); details: SET-2 AML cells viability, CellTiter-Glo luminescence, 48 h; viability: hits give low values, series mostly up to about 46 µM; note: nearly all actives have a fitted effect of over 35% in size
How it was run: (§1)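 500 cells/well; 11-pt dose curve; 48 h, standard incubator; CellTiter-Glo luminescence after 15 min RT; DMSO/empty-well normalization; AUC plus Z-AUC (mean-centered within each line).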

[4] = BET inhibitor-based combinations targeting novel dependencies in MECOM-rearranged (r) AML: OCI-AML3 cell line (AID 2202232); details: Potency: OCI-AML3 viability; note: series mostly up to about 46 µM; nearly all actives have a fitted effect of over 35% in size
How it was run: as §1

[5] = BET inhibitor-based combinations targeting novel dependencies in MECOM-rearranged (r) AML: MV-4-11 cell line (AID 2202233); note: nearly all actives have a fitted effect of over 45% in size
How it was run: (§2)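 Cells were plated at 500 per well and exposed to each drug across an 11-point dose range for 48 hr at standard incubator conditions. Viability was read by CellTiter-Glo luminescence, and activity was expressed as AUC and per-cell-line Z-transformed AUC.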

[6] = BET inhibitor-based combinations targeting novel dependencies in MECOM-rearranged (r) AML: HNT-34 cell line (AID 2202234); note: nearly all actives have a fitted effect of over 35% in size
How it was run: as §2

[7] = BET inhibitor-based combinations targeting novel dependencies in MECOM-rearranged (r) AML: UCSD-AML1 cell line (AID 2202235); note: series mostly up to about 46 µM; nearly all actives have a fitted effect of over 40% in size
How it was run: as §2

[8] = BET inhibitor-based combinations targeting novel dependencies in MECOM-rearranged (r) AML: AML-191 cell line (AID 2202236; note: nearly all actives have a fitted effect of over 35% in size)
How it was run: as §1

[9] = BET inhibitor-based combinations targeting novel dependencies in MECOM-rearranged (r) AML: AML-194 cell line (AID 2202237; note: nearly all actives have a fitted effect of over 40% in size)
How it was run: as §1

In the case of `C[N+](C)(C)CCOP(=O)(O)OP(=O)([O-])OC[C@H]1O[C@@H](n2ccc(N)nc2=O)[C@H](O)[C@@H]1O`, the Potency [1] was “inactive” and the Potency [2] was “inactive”.
With `Nc1nc(OCC2CCCCC2)c2[nH]cnc2n1` the Potency [1] was “inactive” and the Potency [2] was “inactive”.
With `NC(=O)c1ccccc1` the Potency [1] was “inactive” and the Potency [2] was “inactive”.
With `CN(C)CC[C@@H](c1ccc(Br)cc1)c1ccccn1` the Potency [1] was “inactive” and the Potency [2] was “inactive”.
For `C[N+](C)(C)CCO`, the Potency [1] was “inactive” and the Potency [2] was “inactive”.
In the case of `CC[N+](CC)(CC)CC`, the Potency [1] was “inactive” and the Potency [2] was “inactive”.
With `O=C1NCC2(CCN(CCc3ccccc3)CC2)O1` the Potency [1] was “inactive” and the Potency [2] was “inactive”.
For `CC(N=C(NC#N)Nc1ccncc1)C(C)(C)C` (configuration not stated), the Potency [1] was “inactive” and the Potency [2] was “inactive”.
In the case of `c1ccc2c(c1)CCCC2C1=NCCN1` (configuration not stated), the Potency [1] was “inactive” and the Potency [2] was “inactive”.
For `NCC(O)C1CCCCCCC1` (configuration not stated), the Potency [1] was “inactive” and the Potency [2] was “inactive”.
With `Cn1cnc2c1c(=O)[nH]c(=O)n2C` the Potency [1] was “inactive”, the Potency [2] was “inactive” and the viability [3] was 114% (inactive). The Potency [4] was “inactive”, the Potency [5] was “inactive” and the Potency [6] was “inactive”. The Potency [7] was “inactive”, the Potency [8] was “inactive” and the Potency [9] was “inactive”.
In the case of `CCC(CO)Nc1nc(NCc2ccccc2)c2ncn(C(C)C)c2n1` (configuration not stated), the Potency [1] was “inactive” and the Potency [2] was “inactive”.
For `N=c1ccn2c(n1)O[C@H]1[C@H](O)[C@@H](CO)O[C@H]12`, the Potency [1] was “inactive” and the Potency [2] was “inactive”.
In the case of `CC(=O)[C@H]1CC[C@H]2[C@@H]3CCC4=CC(=O)CC[C@]4(C)[C@H]3CC[C@]12C`, the Potency [1] was “inactive” and the Potency [2] was “inactive”.
In the case of `O=C1CC2(CCCC2)CC(=O)N1CCCCN1CCN(c2ncccn2)CC1`, the Potency [1] was “inactive” and the Potency [2] was “inactive”.
